In all, about 2,400 compounds went through this assay and about 220 (9.2%) were called active. The list comes from a sample in which actives are over-represented; it also holds similar structures and randomly drawn compounds. Values without a mark were called inactive.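 How the source made its calls: active means signal change above the mean of dofetilide-free buffer controls plus 3 SD, so a positive margin; inactive means the rest.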

This test in a line: thallium signal changes without hERG – cell-based, CHO-K1 parental line, FluxOR thallium flux, counter-screen for hERG block protection project, confirmation (AID 1839).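 Further: compounds applied alone with no dofetilide to cells lacking hERG.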 Conditions: CHO-K1 parental cells, FluxOR thallium flux fluorescence; at 10 µM.
Take `Cc1[nH]n(-c2ccc(F)cc2)c(=O)c1/C=N/c1sc2c(c1C#N)CCCC2`: the signal change vs control minus 3*SD hit threshold (margin above threshold, higher = more increase) was -1.9%.

Consider `CCOC(=O)c1sc(NC(=S)NC(=O)c2ccc(OC)cc2)nc1C`, for which the signal change vs control minus 3*SD hit threshold (margin above threshold, higher = more increase) is -23.3%.

Consider `COc1ccc(NC(=O)C(=O)NNC(=O)COc2ccc(Cl)cc2)c(OC)c1`, for which the signal change vs control minus 3*SD hit threshold (margin above threshold, higher = more increase) was -0.4%.

Regarding `COc1ccc(-n2c(O)c(/C=C3\C=Nc4ccccc43)c(=O)[nH]c2=O)cc1`, the signal change vs control minus 3*SD hit threshold (margin above threshold, higher = more increase) was -43%.

As to `Cn1cc([N+](=O)[O-])c(C(=O)N/N=C\c2c[nH]c3ccccc23)n1`, the signal change vs control minus 3*SD hit threshold (margin above threshold, higher = more increase) was -27%.

`O=C(NC(=S)Nc1nc(-c2ccc([N+](=O)[O-])cc2)cs1)c1ccco1`: the signal change vs control minus 3*SD hit threshold (margin above threshold, higher = more increase) was 1% (active).

With `CCc1ccc(NC(=O)C(=O)NNC(=O)c2ccc(OC)cc2)cc1`, the signal change vs control minus 3*SD hit threshold (margin above threshold, higher = more increase) is 21.6% (active).

`S=c1nc(-c2ccccc2)[nH]n1-c1ccccc1`: the signal change vs control minus 3*SD hit threshold (margin above threshold, higher = more increase) was 16.8% (active).

`COc1cccc(C(=O)NNC(=O)C(=O)Nc2cccc(Cl)c2C)c1`: the signal change vs control minus 3*SD hit threshold (margin above threshold, higher = more increase) is -6.7%.

As for `CCc1ccc2c(c1)c(N=NC1=NC(=O)CS1)c(O)n2CC`, the signal change vs control minus 3*SD hit threshold (margin above threshold, higher = more increase) is 1% (active).

Regarding `COc1ccc(OC)c(NC(=O)C(=S)NC2CCCCC2)c1`, the signal change vs control minus 3*SD hit threshold (margin above threshold, higher = more increase) is -22.8%.

With `CC(C)CC(=O)Nc1ccc2c3c(cccc13)CC2`, the signal change vs control minus 3*SD hit threshold (margin above threshold, higher = more increase) was -19.8%.

On to `Fc1cccc2sc(Nc3nnc(-c4ccccc4)o3)nc12`, for which the signal change vs control minus 3*SD hit threshold (margin above threshold, higher = more increase) is 39.2% (active).

Regarding `NS(=O)(=O)c1ccc(NC(=S)NCc2cccs2)cc1`, the signal change vs control minus 3*SD hit threshold (margin above threshold, higher = more increase) is -30.2%.

As to `N#Cc1cccc(N=c2ssnc2Cl)c1`, the signal change vs control minus 3*SD hit threshold (margin above threshold, higher = more increase) was -30.2%.

Turning to `CCc1ccc(NC(=O)C(=O)NNC(=O)c2cccc(OC)c2)cc1`, the signal change vs control minus 3*SD hit threshold (margin above threshold, higher = more increase) was 41.3% (active).

With `CCOC(=O)CC(=O)CSc1nc2c(C)c(C)ccc2cc1C`, the signal change vs control minus 3*SD hit threshold (margin above threshold, higher = more increase) is -25%.

Consider `CC1(C)CC2CC(C)(CN2C(=S)NC(=O)c2ccccc2Cl)C1` (centres undefined), for which the signal change vs control minus 3*SD hit threshold (margin above threshold, higher = more increase) was -14.7%.

With `COc1ccccc1C(=O)Nc1ccnn1C1CCN(C(=O)c2ccoc2C)CC1`, the signal change vs control minus 3*SD hit threshold (margin above threshold, higher = more increase) was -41.5%.

For the compound `COCc1cc(C)nc(OCC(=O)N/N=C/c2ccc(-c3cc([N+](=O)[O-])ccc3Cl)o2)c1C#N`, the signal change vs control minus 3*SD hit threshold (margin above threshold, higher = more increase) was -29.8%.

`O=C1C2CC=CCC2C(=O)N1c1ccc(Cc2ccncc2)cc1` (centres undefined): the signal change vs control minus 3*SD hit threshold (margin above threshold, higher = more increase) is -16%.

With `Cc1ccc(/C(O)=C2\C(=O)C(=O)N(Cc3cccnc3)C2c2ccccc2[N+](=O)[O-])cc1` (centres undefined), the signal change vs control minus 3*SD hit threshold (margin above threshold, higher = more increase) was -21.1%.

As to `C=CCn1c(SCC(N)=O)nc2scc(-c3ccc(C)o3)c2c1=O`, the signal change vs control minus 3*SD hit threshold (margin above threshold, higher = more increase) is -20.7%.

`O=[N+]([O-])c1ccc(Nc2ccccc2F)nc1`: the signal change vs control minus 3*SD hit threshold (margin above threshold, higher = more increase) was -20.1%.

Take `O=C(Nc1nc(-c2ccccc2)c(-c2ccccc2)o1)c1ccc(F)cc1`: the signal change vs control minus 3*SD hit threshold (margin above threshold, higher = more increase) is -18.6%.

Consider `Cn1c(O)c(N=Nc2nc(-c3ccccc3)cs2)c2ccccc21`, for which the signal change vs control minus 3*SD hit threshold (margin above threshold, higher = more increase) is 31.7% (active).

Take `COC(=O)c1c(NC(=O)CN2CCOCC2)sc2c1CCC(C)C2` (centres undefined): the signal change vs control minus 3*SD hit threshold (margin above threshold, higher = more increase) is -31.2%.

Turning to `O=C(NC(=S)N1CCCc2ccccc21)c1ccccc1`, the signal change vs control minus 3*SD hit threshold (margin above threshold, higher = more increase) was -30.8%.

For `CCOC(=O)N1CCN(C(=O)c2ccc(Cl)c(S(=O)(=O)Nc3ccccc3)c2)CC1`, the signal change vs control minus 3*SD hit threshold (margin above threshold, higher = more increase) is -11.6%.

Regarding `Cc1ccc(C(=O)NC(=S)N(C)C2CCCCC2)cc1`, the signal change vs control minus 3*SD hit threshold (margin above threshold, higher = more increase) was -21.2%.

Consider `CC/C(=N\NC(=O)c1nnn(-c2nonc2N)c1-c1cccs1)c1ccccc1`, for which the signal change vs control minus 3*SD hit threshold (margin above threshold, higher = more increase) is -25.4%.

For `Cc1ccnc(SCCn2c(N3CC(C)OC(C)C3)nc3c2c(=O)n(C)c(=O)n3C)n1` (centres undefined), the signal change vs control minus 3*SD hit threshold (margin above threshold, higher = more increase) is -31.9%.

For `CCOC(=O)c1cccc(C(=O)Nc2nc3ccc(OC)cc3s2)n1`, the signal change vs control minus 3*SD hit threshold (margin above threshold, higher = more increase) is -31.4%.

Turning to `CC(NC(=O)NC1CCCCC1)c1ccccc1` (centres undefined), the signal change vs control minus 3*SD hit threshold (margin above threshold, higher = more increase) was -8.9%.

Take `O=C(O)CCCN1C(=O)C2C3c4ccccc4C(c4ccccc43)[C@@H]2C1=O` (some centres undefined): the signal change vs control minus 3*SD hit threshold (margin above threshold, higher = more increase) was -37.1%.

With `CCOC(=O)C1C(c2ccccc2)C(C(=O)OCC)C1c1ccccc1` (centres undefined), the signal change vs control minus 3*SD hit threshold (margin above threshold, higher = more increase) was -27.3%.

For the compound `COc1cccc2sc(Nc3nnc(-c4ccccc4Cl)o3)nc12`, the signal change vs control minus 3*SD hit threshold (margin above threshold, higher = more increase) is -16%.

For the compound `C=CCN(CC=C)C(=S)NC(=O)c1ccc(OC)c(Br)c1`, the signal change vs control minus 3*SD hit threshold (margin above threshold, higher = more increase) was 4.6% (active).

`COc1cccc(C(=O)NNC(=O)C(=O)Nc2ccc(C)c(Cl)c2)c1`: the signal change vs control minus 3*SD hit threshold (margin above threshold, higher = more increase) was 13.6% (active).

Consider `NC(=O)Cn1c2[n+](c3ccccc31)CC(O)CS2` (centres undefined), for which the signal change vs control minus 3*SD hit threshold (margin above threshold, higher = more increase) is -25.7%.

For the compound `CCn1c(SC(C)C(=O)O)nc2sc3c(c2c1=O)CCC3` (centres undefined), the signal change vs control minus 3*SD hit threshold (margin above threshold, higher = more increase) is -5.9%.

In the case of `Cc1cccc(NC(=O)CN2C(=O)S/C(=C\c3cccn3-c3cccc(C(=O)O)c3)C2=O)c1`, the signal change vs control minus 3*SD hit threshold (margin above threshold, higher = more increase) was -27.2%.

With `COCC(=O)NC1CC2CCC(C1)N2C(=S)Nc1ccccc1C(=O)OC` (centres undefined), the signal change vs control minus 3*SD hit threshold (margin above threshold, higher = more increase) was -14.6%.

Take `CN(C)S(=O)(=O)c1cc(NC2CC(=O)N(c3ccc(F)cc3)C2=O)ccc1Cl` (centres undefined): the signal change vs control minus 3*SD hit threshold (margin above threshold, higher = more increase) was -30.5%.

As for `CCc1nccn1S(=O)(=O)c1ccc2ccc(C)cc2c1`, the signal change vs control minus 3*SD hit threshold (margin above threshold, higher = more increase) was -33.5%.

In the case of `Cc1ccccc1-c1nnn(CC(=O)NCc2ccc3c(c2)OCO3)n1`, the signal change vs control minus 3*SD hit threshold (margin above threshold, higher = more increase) was -37.1%.

`CCSc1nc(=S)cc(C)[nH]1`: the signal change vs control minus 3*SD hit threshold (margin above threshold, higher = more increase) was 26.3% (active).

With `S=c1[nH]c(-c2ccccc2)cs1`, the signal change vs control minus 3*SD hit threshold (margin above threshold, higher = more increase) is 16.2% (active).

For `S=c1[nH]c2cc(-c3ccccc3)ccc2o1`, the signal change vs control minus 3*SD hit threshold (margin above threshold, higher = more increase) was 38.6% (active).

(Values after PubChem BioAssay AID1839 (Johns Hopkins Ion Channel Center, 2009).)
